Test results published in PubChem BioAssay (Tox21).
Values without a mark were called inactive. Activity calls are given as the source filed them. The call rests on the fitted dose curve; in most records, active means well fitted inhibition curve with a large enough effect in the repeat runs (not every such curve was filed as active); inconclusive means weak or mixed curves; inactive means flat fitted curve, though single readings scatter.

target: Thyrotropin-releasing hormone receptor (Homo sapiens) (UniProt P34981); test: qHTS assay to identify small molecule antagonists of the thyrotropin-releasing hormone receptor (TRHR) signaling pathway (AID 1346877); conditions: TRHR-HEK293, TRH-induced calcium fluorescence, antagonist mode; series mostly up to 51.3 µM
Sequence (P34981 whole entry, looked up): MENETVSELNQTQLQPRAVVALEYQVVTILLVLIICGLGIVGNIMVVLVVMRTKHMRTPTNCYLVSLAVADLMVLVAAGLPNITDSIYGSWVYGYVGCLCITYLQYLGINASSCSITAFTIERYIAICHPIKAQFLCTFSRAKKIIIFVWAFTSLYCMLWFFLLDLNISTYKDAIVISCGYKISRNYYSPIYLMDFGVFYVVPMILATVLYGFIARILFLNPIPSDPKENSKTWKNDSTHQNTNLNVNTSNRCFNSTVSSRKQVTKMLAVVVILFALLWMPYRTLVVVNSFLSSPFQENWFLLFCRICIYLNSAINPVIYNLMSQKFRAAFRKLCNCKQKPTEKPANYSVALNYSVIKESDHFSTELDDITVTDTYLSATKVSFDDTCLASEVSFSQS
Source text: National Center for Advancing Translational Sciences [NCATS]
NIH Chemical Genomics Center [NCGC]
U.S. Environmental Protection Agency [EPA]
National Institutes of Environmental Health Sciences [NIEHS]
National Toxicology Program [NTP]
U.S. Food and Drug Administration [FDA]
Thyrotropin-releasing hormone (TRH) receptor (TRHR) is a G-protein-coupled receptor which binds the tripeptide thyrotropin releasing hormone. TRHR is found in the brain and, when bound by TRH, acts (through phospholipase C) to increase intracellular inositol trisphosphate. It plays a crucial role in the anterior pituitary where it controls the synthesis and secretion of thyroid stimulating hormone and prolactin. The TRHR-Hek293 assay is a cell-based assay, and it has the potential to screen G protein-coupled receptors. A compound/drug can either activate (agonist) or suppress (antagonist) GPCRs that can be monitored by levels of intracellular calcium. In this assay, the Tox21 10K compound library was screened to identify potential TRHR antagonists.
Tox21 Assay Protocol Summary:
The TRHR-Hek293 cells were dispensed at 1500cells/4uL/well in 1536-well black-clear bottom plates using a Multidrop dispenser. After the assay plates were incubated at a 37 C/5% CO2 incubator for 18 hours, 4 uL of Dye-Loading Solution was added to each well. The plates were incubated at 37 C for 2 hours. For agonist mode, 23 nL of compounds dissolved in DMSO, positive controls or DMSO only was transferred to the assay plate by a pin tool. The fluorescence intensity in the plates was measured using FDSS 7000EX kinetic plate reader for 3 min at 1 sec intervals. For antagonist mode, 23 nL of compounds dissolved in DMSO, positive controls or DMSO only was transferred to the assay plate by a pin tool. After 5 min incubation at room temperature, 1 uL of TRH was added on the top of the cell/compound mixtures to achieve a final agonist concentration of 1 nM. The fluorescence intensity in the plates was measured using FDSS 7000EX kinetic plate reader for 3 min at 1 sec intervals. Each test compound was measured at 15 concentrations and in triplicates.
On the % scale 0 is the no-effect control and ±100 the full control effect.

Row | Compound | outcome | activity, negative = inhibition
1 | CC(C)c1nc(CN(C)C(=O)N[C@H](C(=O)N[C@@H](Cc2ccccc2)C[C@H](O)[C@H](Cc2ccccc2)NC(=O)OCc2cncs2)C(C)C)cs1 | inactive | –
2 | CCCCCCCC/C=C\CCCCCCCCO | inactive | –
3 | CCCCCCCCCI | inactive | –
4 | CN1C(=O)N(c2ccccc2Br)Cc2cnc(Nc3ccc4c(c3)OCC(CO)O4)nc21 (stereo not given) | inactive | –
5 | NCCNCCO | inactive | –
6 | CC(C)(c1ccccc1)c1ccccc1 | inactive | –
7 | CO[C@]1(NC(=O)CSC(F)F)C(=O)N2C(C(=O)O)=C(CSc3nnnn3CCO)CO[C@H]21 | inactive | –
8 | COc1ccccc1Oc1c(NS(=O)(=O)c2ccc(C(C)(C)C)cc2)nc(-c2ncccn2)nc1OCCO | inactive | –
9 | O=C1CCCCCCCCCCOCCCCO1 | inactive | –
10 | C=C1c2cccc(O)c2C(O)=C2C(=O)[C@]3(O)C(O)=C(C(N)=O)C(=O)[C@@H](N(C)C)[C@@H]3[C@@H](O)[C@H]12 | inactive | –
11 | NC1[C@H]2CN(c3nc4c(cc3F)c(=O)c(C(=O)O)cn4-c3ccc(F)cc3F)C[C@@H]12 (stereo not given in full) | inactive | –
12 | Cc1cc(=O)c2c(O)c3c(O)cc(=O)c4c3c3c(cc(O)c1c23)C(C)(C)C=4O | – | 1.99% [at 10.5 µM]
13 | O=C1c2ccccc2C(=O)c2c(O)c(O)cc(O)c21 | inactive | –
14 | C=CC(C)(CCC=C(C)C)OC(=O)CC(C)C (stereo not given) | inactive | –
15 | C[C@H]1c2cccc(O)c2C(O)=C2C(=O)[C@]3(O)C(O)=C(C(N)=O)C(=O)[C@@H](N(C)C)[C@@H]3[C@@H](O)[C@@H]21 | inactive | –
16 | CCOC(=O)c1ccc(OCCN2C[C@H](O)[C@@H](O)[C@H](O)[C@H]2CO)cc1 | inactive | –
17 | Cc1ccc(C(C)(C)O)cc1 | inactive | –
18 | Oc1ccc(Cl)c2cccnc12 | inactive | –
19 | CN1CCCC(CC2c3ccccc3Sc3ccccc32)C1 (stereo not given) | inactive | –
20 | Cc1cc(O)ccc1O | inactive | –

Row | Compound | outcome | activity, negative = inhibition
21 | CNC(=O)c1cnn(-c2nc(N)c3ncn([C@@H]4O[C@H](CO)[C@@H](O)[C@H]4O)c3n2)c1 | inactive | –
22 | C[C@]12CC[C@@H]3c4ccc(O)cc4CC[C@H]3[C@@H]1CC[C@@H]2OC(=O)CCC1CCCC1 | inactive | –
23 | O=C(O)C[C@H](NC(=O)OCc1ccccc1)C(=O)O | inactive | –
24 | CC[C@]1(O)C[C@H]2CN(CCc3c([nH]c4ccccc34)[C@@](C(=O)OC)(c3cc4c(cc3OC)N(C=O)[C@H]3[C@@](O)(C(=O)OC)[C@H](OC(C)=O)[C@]5(CC)C=CCN6CC[C@]43[C@@H]65)C2)C1 | inactive | –
25 | O=C(Nc1cccc2c(=O)cc(-c3nn[nH]n3)oc12)c1ccc(OCCCCc2ccccc2)cc1 | inactive | –
26 | C[C@]1(Cn2ccnn2)[C@H](C(=O)O)N2C(=O)C[C@H]2S1(=O)=O | inactive | –
27 | C=Cc1ccc(S(=O)(=O)O)cc1 | inactive | –
28 | CC(C)=CCC/C(C)=C/CC/C(C)=C/CCC(=O)OC/C=C(\C)CCC=C(C)C | inactive | –
29 | COc1cc(C(=O)NCCCCCC(=O)O)cc(OC)c1OC | inactive | –
30 | CCC=CC#N | inactive | –
31 | CC(C)=CC(=O)C=C(C)C | inactive | –
32 | CCCCCCCCC(CCCCCC)C(=O)O (stereo not given) | inactive | –
33 | CCCCN1CCCC1C(=O)Nc1c(C)cc(C)cc1C (stereo not given) | inactive | –
34 | O=C1c2ccccc2C(=O)C1c1ccc(Br)cc1 | inactive | –
35 | O=[N+]([O-])c1ccc(Nc2ccc(Nc3ccccc3)c(S(=O)(=O)O)c2)c([N+](=O)[O-])c1 | inactive | –
36 | C=COCC(C)C | inactive | –
37 | CCCCCCC(C)(C)C(=O)O | inactive | –
38 | C/C=C\C/C=C/CCCCCCCCOC(C)=O | inactive | –
39 | CCN(CC)CCNC(=O)COc1ccc(OC)cc1 | inactive | –
40 | CC(=O)Oc1ccc([N+](=O)[O-])cc1CCl | inactive | –
